We go through 98 molecules from PubChem BioAssay AID372 (MTDP, 2006).

In all, about 100,000 compounds went through this assay and about 770 (0.77%) were called active. The full list was thinned out, with actives kept by preference. A number with no mark means an inactive call. Rule as the data show it: active = inhibition above about 50%; inactive = the rest.

This assay addresses Gag-Pol polyprotein (Human immunodeficiency virus type 1 group M subtype B (isolate HXB2)) (UniProt P04585). The experiment in a line: RNase H inhibition, HIV 1 Gag Pol polyprotein, FRET biochemical assay, screening (AID 372). The conditions noted are these: HIV-1 RT RNase H, FRET RNA/DNA substrate fluorescence; at 10 µM; active compounds read high.
One may read the inhibition as the percentage by which the read-out fell short of the control. Consider `O=C(Nc1ccc(Cl)c(-c2nc3ccccc3o2)c1)c1ccc(Br)cc1`, for which the inhibition is 55% (active).
With `CCOc1ccc2ccc(OCC)c(/C=C3/C(=O)NC(=O)N(Cc4ccco4)C3=O)c2c1`, the inhibition was 26%.
As for `COc1ccc(C(=O)Nc2nccs2)c(OC)c1`, the figure is 4%; as for `O=C(CSc1cc(Cl)ccc1Cl)Nc1cccc(C(F)(F)F)c1`, 9%.
On to `O=C(CC1SC(=Nc2ccccc2)N(c2ccccc2)C1=O)Nc1ccc(F)cc1` (stereo not drawn), for which the inhibition is 14%.
For `O=C(CCc1ccccc1)Nc1sc2c(c1C(=O)O)CCCC2`, the inhibition is 4%.
The value for `CC1=C(C(=O)OC(C)C)C(c2cccc(F)c2)C2=C(CCCC2=O)N1` (stereo not drawn) was 4%; that for `Cc1nc(/N=C/c2ccc(Br)cc2)sc1C` was 8%.
The value for `Cc1nc(-c2ccccc2)sc1C(=O)Nc1ccc(-c2cn3ccccc3n2)cc1` was 6%.
The value for `CCc1cc(=O)oc2c(C)c(OCc3ccc(Cl)cc3)ccc12` was 5%.
Regarding `Cc1cccc(-c2nc3cc(NC(=O)c4sc5ccccc5c4Cl)ccc3o2)c1`, the inhibition was 37%.
As for `N#C/C(=C\c1ccc(Sc2ccccc2)o1)c1ccccc1`, the figure is 52% (active); as for `CC1=NN(c2cccc(C(=O)O)c2)C(=O)/C1=C\c1ccc(-c2ccc([N+](=O)[O-])cc2)o1`, 7%; as for `O=C1NC(=S)N(c2ccc(Br)cc2)C(=O)/C1=C/C=C/c1ccco1`, 16%.
The value for `CC(=O)ON=C1CC(C)(C)NC(C)(C)C1` was 4%; that for `Cn1cc(/C=C2/SC(=O)N(c3ccccc3)C2=O)c2ccccc21` was 12%.
The value for `COc1cc(/C=C2\SC(=S)N(CCCCCCCCCCC(=O)O)C2=O)ccc1O` was 23%.
As to `COc1ccc(C(=O)Nc2ccc(-c3nc4cc(C)c(C)cc4o3)cc2)cc1Cl`, the inhibition was 51% (active).
As for `CCCOC(=O)c1ccc(NC(=O)c2ccc([N+](=O)[O-])o2)cc1`, the figure is 7%.
Regarding `O=C(Nc1nnc(SCc2ccccc2)s1)c1cccc2ccccc12`, the inhibition is 3%.
Turning to `C=CCNC(=O)CN(c1cccc(OC)c1)S(=O)(=O)c1ccccc1`, the inhibition was 0%.
The value for `COc1cc(C(=O)N/N=C/c2ccc(OC)c(OC)c2C(=O)O)cc(OC)c1OC` was 0%.
As for `O=C1NC(=O)N(c2ccc3c(c2)OCO3)C(=O)/C1=C/c1ccc(Sc2ccccc2)o1`, the figure is 0%; as for `Cc1cccc2c(Nc3ccccc3)c3ccccc3nc12`, 17%; as for `CCOC(=O)C1=C(C)N=c2s/c(=C\c3ccc(-c4ccc(Cl)cc4[N+](=O)[O-])o3)c(=O)n2C1c1ccc(OC)cc1` (stereo not drawn), 43%.
The value for `N=C1S/C(=C\c2ccc(-c3ccc(F)cc3)o2)C(=O)N1c1ccc2c(c1)OCO2` was 52% (active).
In the case of `Cc1cc(C)n(-c2ccc(N3CCOCC3)nn2)n1`, the inhibition was 11%.
As for `Cc1onc(-c2ccccc2Cl)c1C(=O)N1CCN(c2ccccc2F)CC1`, the figure is 0%; as for `Cc1ccccc1N1C(=O)c2cccnc2C1=O`, 22%; as for `O=C(CSc1nc2ccc(N3C(=O)c4ccccc4C3=O)cc2s1)c1ccccc1`, 8%.
The value for `O=C(N/N=C/c1ccc(Cl)c([N+](=O)[O-])c1)c1ccc(O)cc1` was 22%; that for `O=C1/C(=C\c2ccc(-c3ccc([N+](=O)[O-])cc3)o2)SC(=S)N1c1ccc(O)cc1` was 52% (active).
The value for `COc1ccc2c(c1)N(C(=O)c1ccc(C(C)(C)C)cc1)C(C)(C)c1ssc(=S)c1-2` was 15%; that for `C=C(C)c1cccc(C(C)(C)NC(=O)NCc2ccco2)c1` was 9%.
In the case of `CCOc1ccc(C(=O)NC(=S)Nc2ccc(-c3nc4ccc(C)cc4o3)cc2)cc1Cl`, the inhibition is 56% (active).
`CN(C)c1ccc(/C=C2\C(=O)N(c3nc(-c4ccc(Cl)cc4)cs3)N=C2c2ccccc2)cc1`: the inhibition was 37%.
As for `O=C1c2ccccc2NC(c2ccccc2O)N1Cc1ccco1` (stereo not drawn), the figure is 5%; as for `COC(=O)C1=C(C)N=c2s/c(=C\c3ccccc3F)c(=O)n2C1c1ccc(OC)cc1` (stereo not drawn), 11%.
As for `O=C1NC(=S)N(c2cccc(Cl)c2Cl)C(=O)/C1=C/c1ccc(I)o1`, the inhibition was 45%.
As for `Cc1ccc(Cl)cc1NC(=O)C(=O)NN=C1CCN(C)CC1`, the figure is 0%; as for `CCN(CC)CCCCCOc1cc(C)cc(C)c1`, 17%; as for `CC1=NN(c2cccc(Cl)c2)C(=O)/C1=C/c1ccc(-c2ccccc2[N+](=O)[O-])o1`, 1%.
With `COc1ccccc1OCC(=O)N/N=C/c1ccc(C)cc1C`, the inhibition is 11%.
Regarding `N#CC1=C(N)OC2=C(C(=O)CC(c3ccccc3)C2)C1c1cccc(F)c1` (stereo not drawn), the inhibition was 11%.
As for `O=C(Nc1c(-c2ccccc2)c2cc(Br)ccc2[nH]c1=O)c1cccc(Cl)c1`, the inhibition is 23%.
With `Cc1ccc(-c2nc3ccccc3c(=O)[nH]2)cc1`, the inhibition is 7%.
As to `CCOc1nc(Nc2ccc(Cl)cc2)nc(N2CCCCC2)n1`, the inhibition was 9%.
The value for `COc1ccc(/C=C(C(=O)O)/C(C)=C/C(=O)O)c(OC)c1` was 7%; that for `COc1cc(C(=S)N2CCC(C)CC2)ccc1O` was 7%.
As for `O=C(Nc1ccc2oc(-c3cccc(Cl)c3)nc2c1)c1ccc2c(c1)OCCO2`, the figure is 37%; as for `O=C(Nc1ccc2oc(-c3cccc(Br)c3)nc2c1)c1ccc(Cl)c([N+](=O)[O-])c1`, 13%; as for `COc1ccc(NC(=O)/C(C#N)=C/c2cn(CC(=O)Nc3ccccc3)c3ccccc23)cc1`, 59% (active).
As for `Cc1c(N2C(=O)S/C(=C\c3ccc(N(C)C)cc3)C2=O)c(=O)n(-c2ccccc2)n1C`, the figure is 67% (active).
Take `NC1=NC(=O)/C(=C/c2ccc(OC(=O)c3ccc(Cl)c(Cl)c3)cc2)S1`: the inhibition was 18%.
On to `COc1ccc(N(CC(=O)NCCSCc2ccccc2Cl)S(C)(=O)=O)cc1`, for which the inhibition is 22%.
As for `COc1cccc2c1NC(c1ccc([N+](=O)[O-])cc1)C1CC=CC21` (stereo not drawn), the figure is 51% (active); as for `O=[N+]([O-])c1ccc(OCCCN2CCCCC2)cc1`, 0%; as for `Cc1cc(NC(=O)c2ccc(C(C)(C)C)cc2)ccc1NC(=O)c1ccccc1`, 7%.
Regarding `COC(=O)C1=C(C)N=c2s/c(=C\c3ccccc3Cl)c(=O)n2C1c1ccccc1Cl` (stereo not drawn), the inhibition was 20%.
The value for `CCOC(=O)c1c(NC(=O)COc2ccc(Cl)cc2C)sc(C(N)=O)c1C` was 12%; that for `COc1ccccc1CC(=O)Nc1ccc(Br)c(C)c1` was 59% (active); that for `COc1cccc(C(=O)N2c3ccc(C)cc3-c3c(ssc3=S)C2(C)C)c1` was 13%.
Turning to `CCOc1cc(CN2CCN(c3ccccn3)CC2)ccc1O`, the inhibition was 15%.
The value for `COc1ccc(C(NC(=O)c2ccco2)c2ccc(OC)c(OC)c2)cc1` (stereo not drawn) was 23%; that for `O=C1NC(=S)S/C1=C\c1cccc(OS(=O)(=O)c2cccc([N+](=O)[O-])c2)c1` was 44%.
In the case of `Cc1ccc(N=Cc2ccco2)c(C)c1`, the inhibition is 29%.
Regarding `CCOC(=O)C1CCN(C(=O)c2cc(C(=O)OC)cc([N+](=O)[O-])c2)CC1`, the inhibition was 54% (active).
For `CN1c2ccccc2-c2ccccc2C12C=Cc1cc(Br)ccc1O2` (stereo not drawn), the inhibition was 6%.
With `O=C(N/N=C/c1ccc(O)c(O)c1)c1ccc(O)cc1`, the inhibition is 37%.
Consider `CCOC(=O)c1c(N)n(CCOC)c2nc3ccccc3nc12`, for which the inhibition is 0%.
The value for `Cc1ccc(C(=O)Nc2ccc3oc(-c4ccc(F)cc4Cl)nc3c2)cc1[N+](=O)[O-]` was 0%.
As for `COc1ccc(C(=O)NNC(N)=S)cc1`, the figure is 0%; as for `CCOC(=O)c1c(-c2ccc(C(C)C)cc2)csc1N`, 27%.
As for `CC1=C(C(=O)OCC2CCCO2)C(c2cc3c(cc2[N+](=O)[O-])OCO3)C2=C(CCCC2=O)N1` (stereo not drawn), the figure is 6%; as for `Cc1ccc(-c2nc3cc(Cl)ccc3o2)cc1NC(=O)c1cccc(Cl)c1`, 15%.
For the molecule `N=C1S/C(=C\c2cc3c(cc2[N+](=O)[O-])OCO3)C(=O)N1c1ccc(F)cc1`, the inhibition was 55% (active).
The value for `CCC(C(=O)N1c2ccccc2C(C)=CC1(C)C)c1ccccc1` (stereo not drawn) was 50% (active); that for `O=C1C(Cl)=CC(=NS(=O)(=O)c2ccc(Cl)cc2)C=C1Cl` was 28%; that for `O=C(O)c1ccc(-c2ccc(/C=C3\SC(=S)N(c4ccc([N+](=O)[O-])cc4)C3=O)o2)cc1` was 49%.
Take `CCOC(=O)C1=C(C)N=c2s/c(=C\c3ccc(OCc4cccc5ccccc45)c(OC)c3)c(=O)n2C1c1ccc(OC)c(OC)c1` (stereo not drawn): the inhibition was 55% (active).
The value for `Cc1cc(C)nc(/N=C(/N)Nc2ccc(C(=O)O)cc2)n1` was 3%; that for `COc1ccc(CCN2C(=O)/C(=C\c3cccc4ccccc34)SC2=S)cc1OC` was 9%; that for `NC(=O)c1c(/N=C/c2cc(Cl)cc(Cl)c2O)sc2c1CCCC2` was 11%.
The value for `COc1ccc(/C(O)=C2/C(=O)C(=O)N(CCCCCC(=O)O)C2c2ccc([N+](=O)[O-])cc2)cc1` (stereo not drawn) was 6%; that for `N#C/C(=C/c1ccc(Cl)cc1)C(=O)Nc1ccc(Cl)cc1` was 3%.
As for `CCCCCOc1ccc(/C=N\Nc2nc(-c3ccccc3)cc(-c3ccccc3)n2)cc1`, the figure is 8%.
Take `COC(=O)C1=C(C)N(C)C(=O)NC1c1ccccc1I` (stereo not drawn): the inhibition was 5%.
As for `COc1cc(/C=N\NC(=O)C2COc3cc4ccccc4cc3O2)ccc1OCc1ccccc1` (stereo not drawn), the figure is 14%; as for `Cc1n[nH]c(C)c1Sc1ccc(Cl)cc1`, 17%.
As for `O=C(N/N=C/c1cccc(Cl)c1Cl)c1ccc(O)c(O)c1`, the figure is 56% (active); as for `Cc1cc([N+](=O)[O-])ccc1-c1ccc(C(=O)Nc2ccc(I)cc2Cl)o1`, 24%; as for `CN1C(=O)C(=Cc2ccc(-c3ccc(Cl)c([N+](=O)[O-])c3)o2)C(=O)N(C)C1=S`, 30%.
The value for `COc1ccc2oc(=O)c(C(=O)Nc3ccccc3)cc2c1` was 6%.
With `COc1cc2ccccc2cc1C(=O)NC(=S)Nc1cccc(-c2nc3ccccc3s2)c1C`, the inhibition is 15%.
As for `Cc1ccc(C(=O)NC(=S)Nc2cc(Cl)cc(Cl)c2)cc1C`, the inhibition is 50% (active).
As to `CCOC(=O)C1=C(C)N=c2s/c(=C/c3ccc(-c4cccc(Cl)c4)o3)c(=O)n2C1c1ccc(OC)c(OC)c1` (stereo not drawn), the inhibition is 52% (active).
For the molecule `CCOc1ccc(C(=O)Nc2cc(Cl)cc(Cl)c2)cc1Br`, the inhibition was 1%.
With `COc1cc(/C=C2\SC(=S)N(NC(=O)c3ccc(Br)cc3)C2=O)ccc1O`, the inhibition was 23%.
